Test results as given in PubChem BioAssay (NCATS).
Results filed as inconclusive are left out. Calls of active or inactive are those of the source. Unless noted, calls come from the whole dose curve; as a rule, active = well fitted curve in the direction sought with a large enough effect; inconclusive = small, poorly fitted or top-dose-only effect, or another doubt; inactive = no such curve, though single readings can be large; an effect the other way counts as inactive or inconclusive.

Columns and labels:
[1] = target: Lysosomal acid glucosylceramidase (Homo sapiens) (UniProt P04062); test: Glucocerebrosidase-p2 (AID 348; in the data active = potency below about 10 µM; note: potency is the fitted concentration of half-maximal effect); details: purified GBA, blue fluorogenic substrate, 40 min
Lysosomal acid glucosylceramidase (Homo sapiens), sequence (P04062 whole entry, looked up): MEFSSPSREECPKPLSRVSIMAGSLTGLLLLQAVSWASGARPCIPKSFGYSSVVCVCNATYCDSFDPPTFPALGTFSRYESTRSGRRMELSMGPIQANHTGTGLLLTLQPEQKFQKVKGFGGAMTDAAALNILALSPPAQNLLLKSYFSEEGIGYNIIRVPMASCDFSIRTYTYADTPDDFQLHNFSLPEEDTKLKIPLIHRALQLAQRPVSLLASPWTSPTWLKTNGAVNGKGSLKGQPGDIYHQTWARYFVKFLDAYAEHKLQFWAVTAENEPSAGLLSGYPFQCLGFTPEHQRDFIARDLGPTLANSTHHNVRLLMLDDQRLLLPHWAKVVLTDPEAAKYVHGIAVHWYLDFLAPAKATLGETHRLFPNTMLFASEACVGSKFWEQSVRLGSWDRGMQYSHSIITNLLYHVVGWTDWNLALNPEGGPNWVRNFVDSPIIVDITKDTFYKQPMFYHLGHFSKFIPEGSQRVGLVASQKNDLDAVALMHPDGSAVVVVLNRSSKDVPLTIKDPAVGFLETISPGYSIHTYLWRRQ
Summary of the method: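 Normal human glucocerebrosidase (0.2 nM) with blue fluorogenic substrate (80 uM final) in citrate/phosphate pH 5.9 with 10mM sodium taurocholate, 0.01% tween-20; 40 min RT, NaOH/glycine stop; fluorescence Ex 365/Em 440; AC50 from a titration from 0.6 nM upwards.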

[2] = AP1 Signaling Pathway (AID 357; active = well fitted curve in either direction with a large enough effect, not every such curve was filed as active;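 note: ME-180 reporter cells stimulated with EGF at its EC50 level; % is set by controls: 0 for no effect and ±100 for the full control effect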); details: ME-180 AP-1-bla reporter, EGF-induced, beta-lactamase ratio, 5 h; at 7.69 µM (top of the series) unless noted
Summary of the method: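 AP-1-bla ME-180 cells, Opti-MEM + 0.5% dialyzed FBS, plated overnight 37 °C. Cpd titration + EC50 EGF, 5 h 37 °C. CCF4 2.5 h RT; ex 405, em 460/530 ratio → %activity, AC50.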

[3] = target: Cytochrome P450 1A2 (Homo sapiens) (UniProt P05177); test: p450-cyp1a2 (AID 410; calls by dose curve; note: potency is the fitted concentration of half-maximal effect;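 for activity change, negative = inhibition: -100% = full effect of reference inhibitor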); details: recombinant CYP1A2, luciferin-ME demethylation, luminescence; series mostly up to 57 µM
Cytochrome P450 1A2 (Homo sapiens), sequence (P05177 whole entry, looked up): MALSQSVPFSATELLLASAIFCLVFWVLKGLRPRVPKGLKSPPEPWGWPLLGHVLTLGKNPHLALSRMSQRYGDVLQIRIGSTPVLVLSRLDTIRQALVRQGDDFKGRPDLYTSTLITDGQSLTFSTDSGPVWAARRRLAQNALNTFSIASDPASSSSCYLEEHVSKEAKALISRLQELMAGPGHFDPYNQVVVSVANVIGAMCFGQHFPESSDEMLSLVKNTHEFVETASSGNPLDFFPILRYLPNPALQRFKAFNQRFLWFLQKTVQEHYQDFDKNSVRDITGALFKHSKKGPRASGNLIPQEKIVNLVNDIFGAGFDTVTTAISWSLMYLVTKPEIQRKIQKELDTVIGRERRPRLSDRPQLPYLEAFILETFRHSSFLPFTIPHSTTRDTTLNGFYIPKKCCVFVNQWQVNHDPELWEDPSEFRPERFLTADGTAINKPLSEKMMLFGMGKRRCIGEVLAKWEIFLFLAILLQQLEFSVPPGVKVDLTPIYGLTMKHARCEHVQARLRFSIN
Summary of the method: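 Luminescent demethylation readout: Luciferin-ME (100uM, equal to Km) turned over by 20nM CYP1A2 for 60 min at room temperature after NADPH regeneration addition, following 10 min compound preincubation. Normalization used 57 uM furafylline as full inhibition.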

[4] = NFAT Signaling Pathway (AID 444; active = well fitted curve in either direction with a large enough effect, not every such curve was filed as active;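 note: carbachol stimulus at about its EC50 of 1 µM final; % is set by controls: 0 for no effect and ±100 for the full control effect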); details: Jurkat NFAT-bla M1, carbachol, beta-lactamase ratio, 5 h; at 7.69 µM (top of the series) unless noted
Summary of the method: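 Jurkat cells with NFAT-driven β-lactamase reporter and co-expressed M1 receptor, stimulated with carbachol (final 1 uM, ~EC50), compound titration, 5 h at 37 °C. CCF4 loaded 1 h at RT; 460/530 nm ratio gave %activity and AC50.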

[5] = Stat Signaling Pathway (AID 446; active = well fitted curve in either direction with a large enough effect, not every such curve was filed as active;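 note: ME-180 cervical cancer cells given 40 pM IL-6 alongside compound; SIE-controlled beta-lactamase reporter measured as 460/530 nm FRET emission ratio; % is set by controls: 0 for no effect and ±100 for the full control effect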); details: ME-180 (cervical carcinoma) SIE beta-lactamase reporter, IL-6 stimulated, 5 h; at 7.69 µM (top of the series) unless noted
Summary of the method: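 FRET read-out (405 nm excitation, 460/530 nm emission) of a beta-lactamase reporter under a STAT-inducible element in ME-180 cervical carcinoma cells. Cells with compound receive 40 pM IL-6 for 5 h. Values are normalised to AC90 stimulation and AC90 JAK-inhibitor controls.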

[6] = target: Glucocorticoid receptor (Homo sapiens) (UniProt P04150); test: GR-GFP Redistribution (AID 450;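 active = compounds whose dose series gives a full or clear partial fitted curve of increased nuclear translocation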; note: potency is the fitted concentration of half-maximal effect); details: U2OS GR-GFP nuclear translocation, laser cytometry, 2 h
Glucocorticoid receptor (Homo sapiens), sequence (P04150 whole entry, looked up, the tested form may be a part): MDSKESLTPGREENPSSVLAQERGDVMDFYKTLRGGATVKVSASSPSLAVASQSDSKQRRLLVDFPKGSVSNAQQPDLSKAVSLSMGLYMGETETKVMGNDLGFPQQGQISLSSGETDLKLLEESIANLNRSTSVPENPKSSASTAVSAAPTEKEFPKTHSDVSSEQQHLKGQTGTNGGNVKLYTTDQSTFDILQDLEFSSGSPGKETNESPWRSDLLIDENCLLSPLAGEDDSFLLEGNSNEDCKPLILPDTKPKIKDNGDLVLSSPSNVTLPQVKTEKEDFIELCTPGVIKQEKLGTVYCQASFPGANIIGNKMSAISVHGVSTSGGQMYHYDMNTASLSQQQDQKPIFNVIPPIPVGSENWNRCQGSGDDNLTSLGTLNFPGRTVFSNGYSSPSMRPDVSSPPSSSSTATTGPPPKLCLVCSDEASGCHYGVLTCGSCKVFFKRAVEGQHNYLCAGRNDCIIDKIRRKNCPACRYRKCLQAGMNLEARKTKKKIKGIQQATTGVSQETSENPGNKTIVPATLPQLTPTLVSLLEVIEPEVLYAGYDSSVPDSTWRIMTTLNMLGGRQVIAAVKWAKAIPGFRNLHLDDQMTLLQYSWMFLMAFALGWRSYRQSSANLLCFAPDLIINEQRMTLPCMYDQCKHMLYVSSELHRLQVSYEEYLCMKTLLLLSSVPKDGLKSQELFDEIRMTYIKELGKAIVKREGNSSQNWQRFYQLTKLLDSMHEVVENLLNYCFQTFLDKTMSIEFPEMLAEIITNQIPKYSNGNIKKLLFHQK

[7] = target: Glucocorticoid receptor (Homo sapiens) (UniProt P04150); test: GR-EFC Redistribution (AID 451; calls by dose curve; note: potency is the fitted concentration of half-maximal effect); details: CHO-K1 GR-EFC translocation, beta-gal luminescence, 2 h
Summary of the method: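 CHO-K1 cells expressing nuclear EA and GR-ED fragments of b-gal; compounds titrated up to 46 uM final, 2 h at 37 C. GR nuclear translocation read as complemented b-gal luminescence after 1 h RT detection.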

[8] = target: Mitogen-activated protein kinase 10 (Mus musculus) (UniProt Q61831); test: JNK3 AlphaScreen Assay (AID 530; active = well fitted curve in either direction with a large enough effect, not every such curve was filed as active;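 note: kinase came from lysate of stimulated human HepG2 cells; signal reports phosphorylation of biotinylated GST-cJun 1-79 at Ser73 with 10 µM ATP; % is set by controls: 0 for no effect and ±100 for the full control effect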); details: JNK3 lysate, c-Jun phosphorylation; series mostly up to 57.1 µM
Summary of the method: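 Activity was read by AlphaScreen after JNK3-containing HepG2 lysate (cytokine pre-activated) phosphorylated biotinylated GST-cJun with 10 uM ATP at room temperature. Phospho-Ser73 cJun antibody with Protein-A acceptor beads provided detection.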

[9] = target: 3',5'-cyclic-AMP phosphodiesterase 4B (Homo sapiens) (UniProt Q07343); test: qHTS Assay for Inhibitors of PDE-IV (AID 607; active = well fitted activation curve with a large enough effect in the main read-out, with a control signal flat, not every such curve was filed as active; note: % of control where 0% means no effect); details: HEK293 ACTOne CNG channel cells, membrane potential fluorescence; series mostly up to 22.9 µM
3',5'-cyclic-AMP phosphodiesterase 4B (Homo sapiens), sequence (Q07343 whole entry, looked up): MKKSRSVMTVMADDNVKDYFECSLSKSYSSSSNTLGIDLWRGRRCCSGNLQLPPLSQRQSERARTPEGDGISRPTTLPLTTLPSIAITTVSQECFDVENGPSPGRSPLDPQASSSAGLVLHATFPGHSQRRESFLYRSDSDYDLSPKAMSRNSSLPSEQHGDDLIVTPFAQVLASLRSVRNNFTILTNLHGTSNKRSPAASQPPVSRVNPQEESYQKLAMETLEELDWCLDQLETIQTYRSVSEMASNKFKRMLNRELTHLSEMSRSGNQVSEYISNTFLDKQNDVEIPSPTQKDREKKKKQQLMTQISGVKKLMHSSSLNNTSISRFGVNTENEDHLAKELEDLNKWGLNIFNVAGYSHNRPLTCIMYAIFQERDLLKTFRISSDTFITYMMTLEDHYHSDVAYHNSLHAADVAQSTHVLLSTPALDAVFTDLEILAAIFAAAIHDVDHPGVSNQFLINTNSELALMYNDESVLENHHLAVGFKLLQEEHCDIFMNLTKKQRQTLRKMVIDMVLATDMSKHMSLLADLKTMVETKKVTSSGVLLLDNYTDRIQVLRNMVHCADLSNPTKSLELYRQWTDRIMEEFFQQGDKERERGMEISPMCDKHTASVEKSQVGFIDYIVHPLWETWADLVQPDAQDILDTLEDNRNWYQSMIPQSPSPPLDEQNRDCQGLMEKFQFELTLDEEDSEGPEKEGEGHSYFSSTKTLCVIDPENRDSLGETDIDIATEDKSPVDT
Summary of the method: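 Cell-based read-out of cAMP via a modified cyclic nucleotide-gated channel and membrane potential dye (535/590 nm) in HEK293 cells expressing PDE4 endogenously. Compounds tested up to 22.9 uM final; 100 uM RO 20-1724 reference.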

[10] = qHTS Assay for Lipid Storage Modulators (AID 1519; calls by dose curve); details: Drosophila S3 cells, BODIPY lipid droplet/cell ratio, laser cytometry, cells loaded with oleic acid; for activity change, negative = inhibition: at 57.5 µM (top of the series)
Summary of the method: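 Cells seeded at 5,000 per well were treated with compounds over a concentration series and loaded with oleic acid (400 uM, as added). Lipid droplet fluorescence (488 nm excitation, 500-530 nm channel) was read by laser-scanning cytometry and normalized to 20 uM Triacsin C.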

[11] = target: Dual specificity protein kinase CLK4 (Homo sapiens) (UniProt Q9HAZ1); test: qHTS Assay for Inhibitors of CDC-like Kinase 4 (ADP-FP Assay) (AID 1795); details: Transcreener ADP fluorescence polarization; series mostly up to 50 µM;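 note: recombinant human CLK4 phosphorylating RS repeat peptide at 1 µM ATP; % is set by controls: 0 for no effect and ±100 for the full control effect; nearly all actives have a fitted effect of over 60% in size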
Dual specificity protein kinase CLK4 (Homo sapiens), sequence (Q9HAZ1 whole entry, looked up): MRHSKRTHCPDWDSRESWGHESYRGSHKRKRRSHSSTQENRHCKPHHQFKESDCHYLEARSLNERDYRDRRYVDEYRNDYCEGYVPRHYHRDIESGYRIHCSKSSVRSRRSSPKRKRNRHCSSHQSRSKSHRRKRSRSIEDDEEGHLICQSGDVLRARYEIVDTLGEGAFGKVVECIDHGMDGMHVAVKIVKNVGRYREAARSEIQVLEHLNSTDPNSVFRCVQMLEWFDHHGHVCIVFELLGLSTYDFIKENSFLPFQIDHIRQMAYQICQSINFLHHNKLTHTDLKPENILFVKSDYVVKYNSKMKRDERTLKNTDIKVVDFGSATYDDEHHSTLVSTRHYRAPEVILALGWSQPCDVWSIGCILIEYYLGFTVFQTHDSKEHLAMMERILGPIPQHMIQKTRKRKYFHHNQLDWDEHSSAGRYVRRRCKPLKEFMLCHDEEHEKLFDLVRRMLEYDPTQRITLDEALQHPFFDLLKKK
Summary of the method: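 Recombinant Clk4 (6.25 nM) phosphorylated 100 uM RS repeat peptide with 1 uM ATP in 25 mM Tris pH 7.5, 10 mM MgCl2, 0.5 mM EGTA, 2.5 mM DTT, 0.01% Triton X-100 for 1 h. ADP was detected by Transcreener ADP2 competitive fluorescence polarization after 30 min at room temperature.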

[12] = Primary qHTS for small molecule stabilizers of the endoplasmic reticulum resident proteome: Secreted ER Calcium Modulated Protein (SERCaMP) assay (AID 1508630); details: SH-SY5Y GLuc-SERCaMP (Gaussia luciferase released on ER calcium loss) secretion, thapsigargin, luminescence; series mostly up to 38.4 µM; note: % is set by controls: 0 for no effect and ±100 for the full control effect
Summary of the method: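 The SH-SY5Y reporter protocol was run at 3 concentrations up to 38.3 uM (primary) or 11 concentrations (follow-up): 16 h compound, 100 nM thapsigargin for 4 h, then extracellular luciferase luminescence.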

[13] = target: Cytochrome P450 2C9 (Homo sapiens) (UniProt P11712); test: qHTS Assay for Inhibitors and Substrates of Cytochrome P450 2C9 (AID 883); details: recombinant CYP2C9, luciferin-H luminescence, 60 min; series mostly up to 57.1 µM; note: % is set by controls: 0 for no effect and ±100 for the full control effect; nearly all actives have a fitted effect of over 60% in size
Cytochrome P450 2C9 (Homo sapiens), sequence (P11712 whole entry, looked up): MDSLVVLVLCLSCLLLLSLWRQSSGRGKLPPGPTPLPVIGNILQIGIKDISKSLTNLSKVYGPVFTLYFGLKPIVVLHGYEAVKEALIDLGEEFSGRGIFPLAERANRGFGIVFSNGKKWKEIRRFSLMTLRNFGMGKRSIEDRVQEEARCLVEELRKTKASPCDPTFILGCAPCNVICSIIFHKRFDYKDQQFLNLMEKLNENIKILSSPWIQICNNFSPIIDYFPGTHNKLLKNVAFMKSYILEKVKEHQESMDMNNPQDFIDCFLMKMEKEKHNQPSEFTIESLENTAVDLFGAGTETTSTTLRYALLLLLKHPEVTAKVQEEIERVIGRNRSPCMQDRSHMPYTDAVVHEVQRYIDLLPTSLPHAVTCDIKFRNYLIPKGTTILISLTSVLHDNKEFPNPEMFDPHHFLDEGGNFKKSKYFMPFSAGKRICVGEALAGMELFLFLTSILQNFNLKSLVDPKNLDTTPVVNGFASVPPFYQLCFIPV
Summary of the method: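 Human CYP2C9 (10nM) with Luciferin-H at 100uM (its KM) in 25mM KPO4; compound preincubated 10 min at 37C, then NADPH regeneration for 60 min at 37C. Luciferin read by luminescence after detection reagent; normalized to 57uM sulphaphenazole as full inhibition.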

[14] = target: Cytochrome P450 3A4 (Homo sapiens) (UniProt P08684); test: qHTS Assay for Inhibitors and Substrates of Cytochrome P450 3A4 (AID 884); details: recombinant CYP3A4, Luciferin-PPXE luminescence; series mostly up to 57.1 µM; note: potency is the fitted concentration of half-maximal effect; nearly all actives have a fitted effect of over 50% in size
Cytochrome P450 3A4 (Homo sapiens), sequence (P08684 whole entry, looked up): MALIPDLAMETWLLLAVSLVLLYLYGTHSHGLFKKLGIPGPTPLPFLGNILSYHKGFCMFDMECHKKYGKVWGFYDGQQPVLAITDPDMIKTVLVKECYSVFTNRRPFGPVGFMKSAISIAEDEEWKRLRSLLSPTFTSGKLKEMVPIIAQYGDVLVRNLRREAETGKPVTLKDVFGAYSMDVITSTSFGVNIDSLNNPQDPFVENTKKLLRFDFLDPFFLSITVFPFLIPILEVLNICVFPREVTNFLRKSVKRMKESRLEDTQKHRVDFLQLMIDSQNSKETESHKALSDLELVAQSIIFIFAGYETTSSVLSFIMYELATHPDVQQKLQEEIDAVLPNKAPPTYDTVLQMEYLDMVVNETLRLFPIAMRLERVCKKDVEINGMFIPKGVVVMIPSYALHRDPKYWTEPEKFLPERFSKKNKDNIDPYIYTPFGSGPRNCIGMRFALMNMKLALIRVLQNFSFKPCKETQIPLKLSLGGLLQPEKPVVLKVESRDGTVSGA
Summary of the method: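 Luminescent readout of luciferin produced by CYP3A4 (20 nM) dealkylation of Luciferin-PPXE, 25 uM (its KM). NADPH-driven reaction ran 60 min at RT after 10 min compound preincubation; data scaled to 57 uM ketoconazole as 100% inhibition.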

[15] = target: Cytochrome P450 3A4 (Homo sapiens) (UniProt P08684); test: qHTS Assay for Activators of Cytochrome P450 3A4 (AID 885); details: recombinant CYP3A4, Luciferin-PPXE luminescence, 60 min; series mostly up to 57.1 µM; note: nearly all actives have a fitted effect of over 65% in size
Summary of the method: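 Luminescent readout of luciferin formed from 25 uM Luciferin-PPXE (KM level) by 20 nM CYP3A4 in 200 mM KPO4, with 60 min NADPH-driven reaction at room temperature after 10 min compound exposure. Ketoconazole (57 uM) defined 100% inhibition.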

[16] = target: Cytochrome P450 2C19 (Homo sapiens) (UniProt P33261); test: qHTS Assay for Inhibitors and Substrates of Cytochrome P450 2C19 (AID 899); details: recombinant CYP2C19, luciferin-H EGE luminescence; series mostly up to 57.1 µM; note: potency is the fitted concentration of half-maximal effect; nearly all actives have a fitted effect of over 60% in size
Summary of the method: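 5 nM human CYP2C19 with 10uM Luciferin-H EGE (at KM) in 50mM KPO4, compound preincubated 10 min at 37C, then NADPH regeneration for 60 min at 37C. Luciferin read by luminescence after detection reagent; normalized to 57uM ketoconazole as full inhibition.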

[17] = Confirmation and Secondary Assay for Modulators of Hemoglobin Beta Chain Splicing at IVS2 654 locus (AID 910); details: HeLa EGFP-654 splicing reporter, GFP fluorescence, 48 h; series mostly up to 38.3 µM;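 note: HeLa cells stably carrying EGFP split by mutant beta-globin IVS2-654 intron; % of control where 0% means no effect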
Summary of the method: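 HeLa cells stably expressing EGFP interrupted by β-globin IVS2-654 intron, seeded overnight in Opti-MEM/2% FCS, then treated 2 days at 37 °C. Restored splicing read as total peak GFP intensity per well by laser scanning cytometry (488 nm excitation, 500–520 nm emission); 500 nM antisense PNA as control.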

[18] = Confirmation and Secondary Assay for Modulators of Hemoglobin Beta Chain Splicing at IVS2 705 locus (AID 930); details: HeLa EGFP-705 splicing reporter, GFP fluorescence, 48 h; series mostly up to 38.3 µM;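 note: HeLa cells stably expressing the EGFP-705 splicing reporter; GFP fluorescence per well restored by corrected splicing of the IVS2-705 intron in EGFP; % of control where 0% means no effect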
Summary of the method: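 Secondary splice-site specificity test uses HeLa expressing CMV-driven EGFP interrupted by IVS2-705; cells were treated 2 days at 37C with 500 nM antisense PNA as positive control.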

[19] = target: Ubiquitin carboxyl-terminal hydrolase 1 (Homo sapiens) (UniProt O94782); test: Inhibitors of USP1/UAF1: Pilot qHTS (AID 504865); details: purified USP1/UAF1, Ub-rhodamine cleavage fluorescence; series mostly up to 54.9 µM;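 note: rhodamine fluorescence freed from ubiquitin-rhodamine substrate followed over time; top concentration of the series differs between compounds; % is set by controls: 0 for no effect and ±100 for the full control effect; nearly all actives have a fitted effect of over 35% in size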
Ubiquitin carboxyl-terminal hydrolase 1 (Homo sapiens), sequence (O94782 whole entry, looked up): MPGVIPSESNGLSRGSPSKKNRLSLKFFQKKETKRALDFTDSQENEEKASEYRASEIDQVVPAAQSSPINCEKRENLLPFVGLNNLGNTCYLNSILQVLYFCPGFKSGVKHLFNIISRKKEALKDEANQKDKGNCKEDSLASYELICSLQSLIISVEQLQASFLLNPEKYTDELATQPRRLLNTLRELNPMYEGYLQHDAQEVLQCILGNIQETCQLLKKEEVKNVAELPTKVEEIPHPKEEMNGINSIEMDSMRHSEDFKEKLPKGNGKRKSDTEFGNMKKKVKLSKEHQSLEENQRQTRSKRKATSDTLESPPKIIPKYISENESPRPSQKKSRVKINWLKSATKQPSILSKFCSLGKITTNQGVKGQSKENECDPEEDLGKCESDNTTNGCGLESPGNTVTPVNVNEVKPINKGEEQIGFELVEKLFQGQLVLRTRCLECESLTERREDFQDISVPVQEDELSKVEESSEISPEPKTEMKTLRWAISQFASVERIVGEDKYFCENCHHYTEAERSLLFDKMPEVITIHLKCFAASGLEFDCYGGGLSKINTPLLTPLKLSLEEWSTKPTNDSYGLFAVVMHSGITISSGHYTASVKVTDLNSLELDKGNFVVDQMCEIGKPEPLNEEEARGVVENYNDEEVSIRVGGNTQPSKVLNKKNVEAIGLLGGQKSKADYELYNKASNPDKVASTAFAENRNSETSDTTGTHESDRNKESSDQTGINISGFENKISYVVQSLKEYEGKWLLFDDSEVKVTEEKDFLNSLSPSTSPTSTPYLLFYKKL
Summary of the method: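 USP1/UAF1 complex at 1 nM preincubated 15 min at room temperature with compound, then Ub-Rho substrate added at 150 nM final. Fluorescence (480/540 nm) read kinetically in 50 mM HEPES pH 7.8, 0.5 mM EDTA, 1 mM TCEP, 0.1 mg/ml BSA, 0.01% Tween-20.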

[20] = measured here: cell count channel max response
[21] = measured here: lipid channel max response

CN(C)C(=O)c1ccc(-c2cncnc2N2CCNCC2)cc1
20.2%: max response [10, 21]
16.8%: max response [10, 20]
inactive: Potency [1] > 11.4 µM | activity change, negative = inhibition [2] -5.59% | Potency [3] | activity change, negative = inhibition [4] 10.6% | activity, negative = inhibition [5] 9.81% | Potency [6] > 46 µM | Potency [7] > 46 µM | outcome [8] | Potency [9] | activity change, negative = inhibition [10] 5.34% | Potency [11] | Potency [12]

Cc1noc(C)c1-c1nccc(-n2ccnc2)n1
20.6%: max response [10, 21]
active: Potency [3] 0.2 µM | Potency [14] 1.26 µM | Potency [16] 3.98 µM
inactive: Potency [1] > 11.4 µM | activity change, negative = inhibition [2] 3.6% | activity change, negative = inhibition [4] -0.351% | activity, negative = inhibition [5] 16.2% | Potency [6] > 46 µM | Potency [7] > 46 µM | outcome [8] | Potency [9] | activity change, negative = inhibition [13] 16.1% [at 2.29 µM] | Potency [15] | outcome [17] | outcome [18] | activity change, negative = inhibition [10] 7.83% | Potency [19] | Potency [12]
12.5%: max response [10, 20]

COCCNc1ccnc(-c2ccccc2C(F)(F)F)n1
29.2%: max response [10, 21]
active: Potency [3] 20 µM
inactive: Potency [1] > 11.4 µM | activity, negative = inhibition [5] 8.97% | Potency [6] > 46 µM | Potency [7] > 46 µM | outcome [8] | Potency [9] | activity change, negative = inhibition [13] 34.3% [at 2.29 µM] | activity change, negative = inhibition [10] 3.61% | Potency [11] | Potency [19] | Potency [12]
25.6%: max response [10, 20]

Cn1c(=O)c(-c2cccs2)nc2cncnc21
19.2%: max response [10, 21]
inactive: Potency [1] > 11.4 µM | activity change, negative = inhibition [2] 16% | activity change, negative = inhibition [4] 2.85% | activity, negative = inhibition [5] -17.1% | Potency [6] > 9.22 µM | Potency [7] > 46 µM | outcome [8] | Potency [9] | Potency [15] | activity change, negative = inhibition [10] 2.77% | Potency [11] | Potency [19] | Potency [12]
active: Potency [3] 1.26 µM | Potency [14] 7.94 µM
18.7%: max response [10, 20]

CC(=O)NCCNc1ccnc(-c2ccccc2C(F)(F)F)n1
inactive: Potency [1] > 11.4 µM | activity change, negative = inhibition [2] 0.161% | activity change, negative = inhibition [4] -3.29% | activity, negative = inhibition [5] 11.9% | Potency [6] > 46 µM | Potency [7] > 46 µM | outcome [8] | Potency [9] | Potency [15] | activity change, negative = inhibition [10] 4.45% | Potency [11] | Potency [19] | Potency [12]
8.35%: max response [10, 20]
14.6%: max response [10, 21]
active: Potency [3] 15.8 µM

O=c1cnc2cnc(Nc3ccccc3)nc2n1Cc1ccc(F)cc1
14.4%: max response [10, 21]
9.12%: max response [10, 20]
active: Potency [3] 1 µM
inactive: Potency [1] > 11.4 µM | activity change, negative = inhibition [2] -17.4% | activity change, negative = inhibition [4] 3.72% | activity, negative = inhibition [5] -3.92% | Potency [7] > 46 µM | outcome [8] | activity change, negative = inhibition [10] 6.15% | Potency [11] | Potency [19] | Potency [12]
